High-throughput results from PubChem.
The full list was thinned out, with hits kept by preference.
IDE exosite FP: exo-site inhibitors of human IDE, primary screen, biochemical, fluorescence anisotropy, probe displacement. 6.3% of 17,000 active. purified IDE, FL-6b probe fluorescence polarization; stronger effect = lower value. Insulin-degrading enzyme (Homo sapiens), P14735. z-score at 20 µM;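 active means z-score of -3 or lower, meaning strong loss of probe binding signal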;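 further: His-tagged human IDE residues 42-1019 made in E. coli with 30 nM FL-6b probe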
Target sequence (P14735 42-1019 limits assumed): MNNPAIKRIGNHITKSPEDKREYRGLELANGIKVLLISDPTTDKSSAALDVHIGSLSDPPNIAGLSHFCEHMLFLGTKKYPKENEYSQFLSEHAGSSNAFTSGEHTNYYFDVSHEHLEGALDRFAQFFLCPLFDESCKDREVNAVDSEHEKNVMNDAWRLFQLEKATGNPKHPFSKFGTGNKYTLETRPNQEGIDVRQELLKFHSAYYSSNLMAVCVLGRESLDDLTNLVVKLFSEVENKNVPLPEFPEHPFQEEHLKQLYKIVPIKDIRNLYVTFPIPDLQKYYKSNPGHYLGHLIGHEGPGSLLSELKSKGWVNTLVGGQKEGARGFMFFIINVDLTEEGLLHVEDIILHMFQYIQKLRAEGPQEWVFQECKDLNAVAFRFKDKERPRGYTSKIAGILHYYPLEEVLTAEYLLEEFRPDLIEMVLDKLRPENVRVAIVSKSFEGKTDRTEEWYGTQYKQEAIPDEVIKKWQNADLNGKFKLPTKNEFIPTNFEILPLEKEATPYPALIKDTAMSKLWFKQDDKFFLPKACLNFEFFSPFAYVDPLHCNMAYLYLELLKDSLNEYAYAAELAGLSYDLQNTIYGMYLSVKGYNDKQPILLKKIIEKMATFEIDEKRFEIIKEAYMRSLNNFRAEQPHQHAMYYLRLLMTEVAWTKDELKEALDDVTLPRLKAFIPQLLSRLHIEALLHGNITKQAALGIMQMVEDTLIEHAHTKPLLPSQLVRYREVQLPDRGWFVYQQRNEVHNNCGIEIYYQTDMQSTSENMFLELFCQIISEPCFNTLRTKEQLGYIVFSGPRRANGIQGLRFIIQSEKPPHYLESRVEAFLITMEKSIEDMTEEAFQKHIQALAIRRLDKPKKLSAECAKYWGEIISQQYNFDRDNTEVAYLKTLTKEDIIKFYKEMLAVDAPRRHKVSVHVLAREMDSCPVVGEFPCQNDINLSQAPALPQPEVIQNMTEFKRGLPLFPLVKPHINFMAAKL
Starred values were filed as active, the others as inactive.

SMILES | IDE exosite FP
N#C[C@H]1[C@@H](c2ccccc2)[C@H](CO)N1C(=O)CCN1CCCCC1 | -1.38
c1ccc(-c2ccc([C@H]3[C@H]4CNC[C@@H]3N4Cc3cc(-c4ccccc4)on3)cc2)cc1 | 0.118
COCC(=O)N1[C@H](CO)[C@H](c2ccc(C#Cc3ccccc3F)cc2)[C@@H]1C#N | -2.25
CC(=O)N1CCCCN2[C@H](C1)[C@H](c1ccc(-c3cccc(C)c3)cc1)[C@@H]2CO | -5.27*
COCC(=O)N1CC[C@@H]2[C@@H](CO)N(C)c3ccc(-c4cccc(F)c4)cc3[C@@H]21 | 1.86
O=C(Cc1ccccn1)N1CC(=O)N2[C@H](CO)[C@H](c3ccc(-c4ccccc4)cc3)[C@@H]2C1 | -3.71*
COc1cccc(C#Cc2ccc([C@@H]3[C@@H](C#N)N(C(=O)c4ccccn4)[C@H]3CO)cc2)c1 | 1.55
O=C1CN(S(=O)(=O)Cc2ccccc2)C[C@@H]2[C@H](c3ccc(C#CC4CC4)cc3)[C@@H](CO)N12 | -0.189
Cc1cccc(-c2ccc([C@H]3[C@@H](CO)N4CCCCN(C(=O)NC(C)C)C[C@@H]34)cc2)c1 | -6.02*
O=C(c1cccc(F)c1)N1CCCCN2[C@H](C1)[C@H](c1ccc(C#CC3(O)CCCC3)cc1)[C@@H]2CO | -1.26
COCC#Cc1ccc([C@H]2[C@@H](CO)N3C(=O)CN(C(=O)CN4CCOCC4)C[C@H]23)cc1 | 1.03
COCCNC(=O)C[C@@H]1CC[C@H]2[C@@H](COC[C@H](O)CN2S(=O)(=O)c2ccccc2F)O1 | -0.106
CCS(=O)(=O)N1CCCCN2[C@@H](CO)[C@@H](c3ccc(C#Cc4ccccc4OC)cc3)[C@@H]2C1 | -19.7*
CCCNC(=O)N1CC(=O)N2[C@H](CO)[C@@H](c3ccc(-c4cccc(C)c4)cc3)[C@@H]2C1 | -22.4*
CCS(=O)(=O)N1CC(=O)N2[C@H](CO)[C@@H](c3ccc(C#CCC(C)C)cc3)[C@@H]2C1 | 1.16
O=C1CN(Cc2ccccc2)C[C@H]2[C@@H](c3ccc(Br)cc3)[C@@H](CO)N12 | -0.0404
O=C(c1cccc(F)c1)N1CC(=O)N2[C@H](C1)[C@H](c1ccc(C#Cc3ccc(F)cc3)cc1)[C@@H]2CO | 1.49
C[C@@H]1CN([C@H](C)CO)C(=O)c2cc(NC(=O)Nc3cccc4ccccc34)ccc2O[C@@H](C)CCCCO[C@@H]1CN(C)S(=O)(=O)c1cn(C)cn1 | -7.08*
COc1ccc2c3c([nH]c2c1)[C@@H](CO)N(C(=O)CN(C)C)CC31CCN(Cc2cncnc2)CC1 | -0.592
CC(C)CC#Cc1ccc([C@@H]2[C@@H](CO)N3CCCCN(C(=O)c4ccc5c(c4)OCO5)C[C@H]23)cc1 | 3.67
N#C[C@H]1[C@@H](c2ccc(C3=CCCC3)cc2)[C@H](CO)N1C(=O)c1ccccn1 | 0.123
COc1cccc(-c2ccc(C3[C@@H]4CN(S(=O)(=O)c5ccccc5C)C[C@H]3N4)cc2)c1 (stereo not given in full) | -1.58
COc1ccc(C#Cc2ccc([C@H]3[C@@H](CO)N4CCCCN(S(=O)(=O)c5ccccc5)C[C@H]34)cc2)cc1 | -1.2
O=C(Nc1ccccc1)N1CCCCN2[C@H](CO)[C@H](c3ccc(C4=CCCCC4)cc3)[C@@H]2C1 | 2.78
N#Cc1cccc(-c2ccc([C@H]3[C@H](CO)N4CCCCN(C(=O)Nc5ccc(F)cc5)C[C@@H]34)cc2)c1 | 1.58
SMILES | IDE exosite FP
CCCC#Cc1ccc([C@H]2[C@@H](CO)N(C(C)=O)[C@@H]2CNC(=O)C2CC2)cc1 | -0.666
COCC(=O)Nc1ccc2c(c1)C(=O)N(C)[C@H]1CC[C@H](CC(=O)N3CCc4ccccc4C3)O[C@H]1CO2 | -2.49
COCC(=O)N1[C@H](C#N)[C@H](c2ccc(C3=CCCCC3)cc2)[C@H]1CO | 1.54
CCN1CC(=O)N2[C@H](C1)[C@H](c1ccc(Br)cc1)[C@@H]2CO | 0.629
CCS(=O)(=O)N1CC(=O)N2[C@H](CO)[C@@H](c3ccc(-c4ccccc4)cc3)[C@@H]2C1 | -5.41*
COc1cccc(S(=O)(=O)N2CCCCN3[C@@H](CO)[C@@H](c4ccc(-c5cccnc5)cc4)[C@@H]3C2)c1 | -6.27*
Cc1ccccc1-c1ccc([C@@H]2[C@@H](CO)N3CCCCN(C(=O)Nc4ccccc4)C[C@@H]23)cc1 | 1.17
O=C(Cc1ccccc1)N1CC(=O)N2[C@H](CO)[C@@H](c3ccc(C#Cc4ccccc4)cc3)[C@@H]2C1 | -0.472
CCC(=O)N1CC(=O)N2[C@H](C1)[C@@H](c1ccc(C#Cc3cccc(F)c3)cc1)[C@@H]2CO | -1.26
CC(C)N(C[C@@H]1[C@H](c2ccccc2)[C@@H](CO)N1S(C)(=O)=O)C(=O)CN(C)C | 0.345
CN(C)CC(=O)N1CC(=O)N2[C@@H](CO)[C@H](c3ccc(-c4ccc(C#N)cc4)cc3)[C@@H]2C1 | 2.82
CN(C)CC#Cc1ccc([C@@H]2[C@H](CO)N3CCCCN(C(=O)C4CCC4)C[C@@H]23)cc1 | 2.63
O=C(c1ccncc1)N1CC(=O)N2[C@H](CO)[C@H](c3ccc(C#CCC4CCCC4)cc3)[C@@H]2C1 | 1.04
CCN(C[C@H]1N[C@H](CO)[C@H]1c1ccc(-c2ccccc2)cc1)C(=O)COC | 0.856
N#C[C@H]1[C@@H](c2ccc(C#Cc3ccccc3F)cc2)[C@H](CO)N1C(=O)C1CCC1 | 0.223
O=C(Nc1ccc(F)cc1)N1[C@H](CO)[C@@H]2c3ccccc3NC[C@@H]21 | 2.74
O=C(NC1CCCC1)N1CCCCN2[C@H](C1)[C@@H](c1ccc(-c3cncnc3)cc1)[C@@H]2CO | 3.56
CN(C)CC(=O)N1[C@H](C#N)[C@@H](c2ccc(/C=C/c3ccccc3)cc2)[C@H]1CO | -5.4*
CN(C)CC(=O)N1[C@H](C#N)[C@H](c2ccc(-c3ccccc3F)cc2)[C@H]1CO | 1.72
CC(=O)N1CCCCN2[C@H](CO)[C@H](c3ccc(-c4ccccc4)cc3)[C@H]2C1 | -1.48
O=C(Nc1ccc(F)cc1)N1CC(=O)N2[C@H](C1)[C@H](c1ccc(Br)cc1)[C@@H]2CO | -0.638
O=C(CN1CCOCC1)N1CCCCN2[C@@H](CO)[C@H](c3ccc(-c4ccccc4F)cc3)[C@@H]2C1 | -0.34
N#C[C@H]1[C@@H](c2ccc(/C=C/c3ccccc3)cc2)[C@@H](CO)N1C(=O)C1CCOCC1 | -1.3
COc1ccc2c3c([nH]c2c1)[C@H](CO)N(S(=O)(=O)c1ccc(C)cc1)CC31CCN(Cc2nccs2)CC1 | -0.617
COc1cccc(NC(=O)N2CC(=O)N3[C@H](CO)[C@H](c4ccc(C5=CCCCC5)cc4)[C@@H]3C2)c1 | -0.179
C[C@@H](O)C#Cc1ccc([C@@H]2[C@@H](CO)N3CCCCN(C(=O)c4ccc5c(c4)OCO5)C[C@@H]23)cc1 | 1.45
O=C(Nc1cc(F)ccc1F)N1CC(=O)N2[C@@H](CO)[C@H](c3ccc(-c4cccnc4)cc3)[C@@H]2C1 | 1.57
COc1ccc(-c2ccc([C@H]3[C@@H](CO)N4C(=O)CN(C(=O)C5CCCC5)C[C@H]34)cc2)cc1 | -7.68*
O=C(Nc1ccc(F)cc1)N1CC(=O)N2[C@H](CO)[C@@H](c3ccc(C#CC4CC4)cc3)[C@@H]2C1 | 2.86
